Compound activity as filed in PubChem BioAssay.
Rows were chosen to be rich in hits. Some 21% of all compounds tested hit in one or more screens of this group.
HCV inh – HCV inhibition. Huh7.5.1 HCVcc-Cre infection, luciferase reporter, 44 h. Potency, µM (top dose mostly 41.8 µM), actives largely listed as inhibitors. hit rate 3.4% among 340,000. AID 651820
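HCVcc-Cre virus at an moi near 0.5 was added right after compound to cells cultured 4 h from seeding (1,000 cells/well). Luciferase activity was determined 44 h later, 15 min after substrate addition at RT.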
Shiga inhibitor – blocks Shiga toxin action in Vero cells; AID 2315; inhibition, % at 38.7 µM; Vero cells, Shiga toxin protein synthesis inhibition reporter; hit rate 9.2% among 290,000; in the data active = inhibition mostly above about 28%, no sharp cut-off; inactive = mostly below about 43%
Pf growth 96h – inhibits malaria parasite growth, 96 h | P. falciparum luciferase reporter growth, 96 h | Potency, µM (highest dose often 28.7 µM), most hits filed as inhibitors | hit rate 6.9% among 320,000 | AID 504834
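Cell-based qHTS: luciferase-tagged P. falciparum in erythrocytes (2% hematocrit, 0.05% parasitemia final) incubated with compounds for 96 hours, 37 C, 5% CO2; luciferase detection reagent then added and luminescence measured.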
CHX counter – affects cycloheximide protein synthesis inhibition readout, counter-screen | cell reporter, cycloheximide protein synthesis inhibition counterscreen | hit rate 12% among 300,000 | max response, % | AID 2314; in the data active = max response mostly above about 13%, no sharp cut-off; inactive = mostly below about 14%; note: read at 38.3 µM for the half of the compounds with a filed dose
HCMV antiviral – human cytomegalovirus inhibition | HFF cells, HCMV-luciferase reporter, 72 h; active compounds read low | activity change, negative = inhibition, % at 57.5 µM | AID 1259415 | hit rate 4.5% among 410,000; in the data active = activity change below about -60%; inconclusive = no clear call, values can overlap the other calls; inactive = above about -39%
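Compounds were evaluated in HFFs infected with an HCMV luciferase reporter virus (MOI 1 PFU/cell). Luciferase in lysates collected 72 h post infection served as the replication measure.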
Pf growth 48h – P. falciparum growth inhibition at 48 hours (one generation). P. falciparum luciferase growth in erythrocytes, 48 h. Potency, µM (titrated, usually from 28.7 µM), hits mostly inhibitors. hit rate 5.9% among 310,000
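Firefly luciferase activity from engineered P. falciparum reports growth; inhibitors lower the luminescent signal. Cultures contained 2% hematocrit erythrocytes at 0.1% final parasitemia.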
Hits are given with their value; 0 = inactive; ? = inconclusive; - = no result given; + = active, no number; [ ] = remark or other dose. Unless noted, calls come from the whole dose curve; as a rule, active = well fitted inhibition curve with a large enough effect; inconclusive = small, poorly fitted or top-dose-only effect, or another doubt; inactive = no such curve, though single readings can be large or run the other way.

SMILES	HCV inh	Shiga inhibitor	Pf growth 96h	CHX counter	HCMV antiviral	Pf growth 48h
O=C(COC(=O)CCNS(=O)(=O)c1ccc(Cl)cc1)NCc1ccco1	0	0	2.1µM	0	0	0
CC(SCc1ccccc1)C(=O)Nc1ccccc1Br (stereo not drawn)	0	-	0	42.3	0	0
COc1cc(/C=N/n2cnnc2)ccc1OCCSc1ccc(C)cc1	0	0	?	22	0	0
Cc1ccccc1OCc1nc(-c2cccnc2)no1	0	0	?	0	0	0
Cc1cc(C)cc(NC(=O)C(c2ccccc2)N2CCCC2)c1 (stereo not drawn)	0	0	0	0	0	0
CCOC(=O)N1CCN(C(=O)COc2ccccc2OC)CC1	?	0	-	0	0	2.33µM
Cc1ccc(C)c(Nc2nn3c(=O)c4ccc(C(=O)NCCc5ccccc5)cc4nc3s2)c1	-	-	-	-	0	-
CC(C)CCn1c(=O)c2sccc2n2c(CCCC(=O)N3CCC(N4CCCCC4)CC3)nnc12	13µM	0	0	0	?	?
C#CCN(C(=O)C1CCC(=O)N(CCc2cccc(F)c2)C1)C1CCCCC1 (stereo not drawn)	-	-	-	-	0	-
Cc1ccc(-c2noc(CN(C(=O)COc3cc(C)cc(C)c3C)C(C)C)n2)cc1	-	-	-	-	0	-
CC(C)NC(=O)CC1(C)N=C(c2cccc3ccccc23)N(C)O1 (stereo not drawn)	-	-	-	-	0	-
COC(=O)C1=C[C@@H](C(=O)OC)[C@H]2C3=C(C(=O)[C@@]2(C)NC(=O)c2ccccc2)[C@H](C)C(C(=O)OC)=C(C(=O)OC)[C@@H]3C1	-	0	-	0	-	-
CC(C)(C)c1ccc(C(=O)Nc2ccccc2Cl)cc1	0	50	0	0	0	0
Cc1cccn2c(=O)c(C=O)c(Nc3ccccc3)nc12	?	0	0	0	-	0
COCCn1c(SCc2cccnc2)nnc1-c1ccco1	0	0	9.28µM	0	0	0
CC(=O)Nc1sc(N/N=C\c2ccccc2)nc1-c1cccs1	0	+	?	31	0	?
Cc1cccc(Cl)c1NC(=O)NCCCN1CCOCC1	-	-	-	-	0	-
O=S(=O)(Nc1cc(F)ccc1F)c1ccc2[nH]c3c(c2c1)CCCC3	-	-	-	-	0	-
Cc1ccc(Nc2c(-c3ccccn3)nc3ccc(Br)cn23)cc1	-	-	-	-	0	-
CCOc1ccc(NC(=O)C(=O)c2cc(C)n(-c3cc(C)cc(C)c3)c2C)cc1	-	-	-	-	0	-
CCC(=O)Nc1cc(-c2nn(C)c(=O)c3ccccc23)ccc1N1CCOCC1	?	0	?	0	0	-
CCCN1C(C(=O)c2ccccc2)=C(OC(=O)c2ccc(C)cc2)c2ccccc2S1(=O)=O	-	-	-	-	-85	-
O=C(O)c1ccc(NC(=S)NC(=O)c2ccc3ccccc3c2)cc1	0	0	0	0	0	0
O=C(CN(Cc1ccccc1Cl)C(=O)CNS(=O)(=O)c1ccc(F)cc1)NCC1CCCO1 (stereo not drawn)	0	0	?	0	0	0
CCCNC(=O)C[C@H]1C[C@H]2c3cc(NC(=O)Nc4ccc(F)cc4)ccc3O[C@H]2[C@@H](CO)O1	-	-	-	-	0	-
SMILES	HCV inh	Shiga inhibitor	Pf growth 96h	CHX counter	HCMV antiviral	Pf growth 48h
CC(C)c1ccc(/C=C/C(=O)NC2=NCCS2)cc1	-	43.6	0	43.7	?	0
CCOc1cc(NC(=S)NCCOC)c(OCC)cc1NC(=O)c1ccco1	?	0	?	0	0	0
COc1cc(Cl)c([C@@H]2C[C@H]3CN(c4ccccc4)C(=O)[C@]34CCCN24)cc1OC	0	0	?	0	0	0
CC(C)N(Cc1nc2ccccc2c(=O)[nH]1)C(=O)c1ccc(NC(=O)CSc2nnnn2C)cc1	0	-	13µM	-	0	?
CC(C)C(NC(=O)c1ccccc1F)C(=O)NCC(c1ccco1)N1CCCCC1 (stereo not drawn)	0	-	-	-	-63.7	-
CCOc1ccc(/C=C/C(=O)Nc2cccc(C(C)=O)c2)cc1	12.6µM	64.3	?	27.3	0	0
CCOc1ccc(NC(=O)COc2ccc(C(=O)NCC3CCCO3)cc2OC)cc1 (stereo not drawn)	0	-	?	-	0	?
Cc1sc(NC(=O)CN2CCOCC2)nc1-c1ccc2c(c1)CCN2S(=O)(=O)c1ccccc1	?	0	-	0	-95.8	11.7µM
COc1ccc(NC(C)=O)cc1NC(=O)CSc1nnc(-c2ccccc2)n1N	0	60	0	0	0	0
COc1ccccc1-c1nc(COc2ccc(Cl)cc2Cl)no1	0	91	0	52	0	0
CC1(C)NC(=O)N(CCOCCOc2ccc3ccccc3c2Br)C1=O	?	0	3.7µM	37	0	-
CCCc1nc2ccc(Cl)cn2c1Cc1ccccc1OC	-	-	-	-	0	-
O=C(NN=C(Cc1ccccc1)Cc1ccccc1)c1ccncc1	0	0	?	8.0	0	0
CC(C)NOC(=O)c1ccc(Cl)cc1	0	0	?	46.4	0	0
N/C(=N\OC(=O)c1ccncc1)c1cccc([N+](=O)[O-])c1	?	-	0	27	0	0
CCOC(=O)c1c(C)[nH]c(C(=O)Nc2ccc3c(c2)OCO3)c1C	-	53.2	?	40.6	-	0
O=C(CNc1cccc(C(F)(F)F)c1)Nc1cccc(S(=O)(=O)N2CCCC2)c1	11µM	-	?	-	?	?
Cc1nn(CC(=O)Nc2cc(S(=O)(=O)N(C)C)ccc2Cl)c(C)c1[N+](=O)[O-]	?	0	?	0	0	0
CC1(c2ccc3ccccc3c2)NC(=O)N(CC(=O)N2CCN(c3ccccc3O)CC2)C1=O (stereo not drawn)	?	0	?	0	0	?
COc1cccc(C(=O)/C=C/Nc2ccc(S(=O)(=O)Nc3cc(OC)nc(OC)n3)cc2)c1	0	69	0	34	0	0
Cc1cn2c(=O)cc(COC(=O)c3cccc(NC(=O)COc4ccccc4Cl)c3)nc2s1	-	-	-	-	0	-
CN(C)C(=S)Nc1nc2ccccc2s1	14.1µM	103.9	0[1.15 µM]	37.7	0	0
CCOc1ccc2nc(NC(=O)COc3ccc(N(C)S(=O)(=O)c4ccc(C)cc4)cc3)sc2c1	0	0	?	0	?	2.3µM
Cc1ccc(OCC(=O)Nc2nc(C)c(Cl)cc2Cl)c([N+](=O)[O-])n1	0	-	0	-	0	0
O=C(CSc1nnc(-c2ccccc2)o1)c1cccc([N+](=O)[O-])c1	-	-	-	-	0	-
SMILES	HCV inh	Shiga inhibitor	Pf growth 96h	CHX counter	HCMV antiviral	Pf growth 48h
COc1ccc(-c2nc3nc(C)cc(Nc4ccc(C(C)=O)cc4)n3n2)cc1	-	-	-	-	0	-
Cc1ccc(C)c(-n2c3nc(=O)[nH]c(=O)c-3cc3c(C)nn(-c4ccccc4)c32)c1	-	-	-	-	0	-
N#Cc1cccc(NC(=O)c2cc(C3CCCCN3C(=O)c3ccccn3)on2)c1 (stereo not drawn)	-	-	-	-	0	-
CCCCOc1ccc(-c2nnc(N)s2)cc1	0	0	?	21	0	0
O=[N+]([O-])c1cc(-c2nnc(Nc3ccc(O)cc3)c3ccccc23)ccc1N1CCOCC1	?	0	?	0	-69	?
Cc1cccc(NC(=O)/C(C#N)=C/c2ccco2)c1	-	-	-	-	0	-
O=C(Nc1ccc2oc(-c3cccnc3)nc2c1)c1cc2ccccc2o1	?	0	0	0	0	0
CC(=O)NC(c1ccc(N(C)C)cc1)c1cc(Cl)c2cccnc2c1O (stereo not drawn)	-	-	-	-	-100	-
